According to the supplement of paper PMC8728848:
Many of the other results were omitted from the sample, so the strongest signals are more common in it than they were.

Assays:
Assay in all cases: glycan array binding signal (z-score within array); higher = stronger binding
Settings in all cases: glycan notation: IUPAC condensed, linker removed
[1] = target: GalNAc3S(b1-4)GlcNAc3S
Outline: (§1)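 Columns mapping to the same glycan were averaged after glycan names were converted to IUPAC-condensed notation. The data come from 3228 arrays in the Consortium for Functional Glycomics database, limited to those with an available protein sequence. Binding is reported as a within-array Z-score averaged across arrays of one protein sequence and across linkers.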

[2] = target: GlcNAc(b1-2)[GlcNAc(b1-6)]Man(a1-6)[GlcNAc(b1-2)Man(a1-3)]Man(b1-4)GlcNAc(b1-4)GlcNAc
Outline: as §1

[3] = target: GlcNAc(b1-3)Gal(b1-4)Glc
Outline: as §1

[4] = target: GlcNAc(b1-3)Gal(b1-4)GlcNAc
Outline: as §1

[5] = target: GlcNAc(b1-3)Gal(b1-4)GlcNAc(b1-2)[GlcNAc(b1-3)Gal(b1-4)GlcNAc(b1-6)]Man(a1-6)[GlcNAc(b1-3)Gal(b1-4)GlcNAc(b1-2)Man(a1-3)]Man(b1-4)GlcNAc(b1-4)GlcNAc
Outline: as §1

[6] = target: GlcNAc(b1-3)GalNAc
Outline: as §1

[7] = target: GlcNAc(b1-3)[GlcNAc(b1-4)][GlcNAc(b1-6)]GlcNAc
Outline: as §1

[8] = target: Man(a1-3)[Man(a1-6)]Man(a1-6)[Man(a1-2)Man(a1-3)]Man(b1-4)GlcNAc(b1-4)GlcNAc
Outline: as §1

[9] = target: Neu5Ac(a2-3)Gal(b1-3)GalNAc(b1-4)Gal(b1-4)Glc
Outline: as §1

[10] = target: Neu5Ac(a2-3)Gal(b1-3)GalNAc(b1-4)[Neu5Ac(a2-3)]Gal(b1-4)Glc
Outline: as §1

[11] = target: Neu5Ac(a2-3)Gal(b1-3)GlcNAc(b1-2)Man(a1-3)[GlcNAc(b1-4)][Neu5Ac(a2-3)Gal(b1-3)GlcNAc(b1-2)Man(a1-6)]Man(b1-4)GlcNAc(b1-4)GlcNAc
Outline: as §1

[12] = target: Neu5Ac(a2-3)Gal(b1-4)Glc
Outline: as §1

[13] = target: Neu5Ac(a2-3)Gal(b1-4)GlcNAc(b1-3)Gal(b1-4)GlcNAc(b1-3)GalNAc
Outline: as §1

[14] = target: Neu5Ac(a2-3)Gal(b1-4)GlcNAc(b1-3)Gal(b1-4)GlcNAc(b1-3)[Neu5Ac(a2-3)Gal(b1-4)GlcNAc(b1-3)Gal(b1-4)GlcNAc(b1-6)]GalNAc
Outline: as §1

[15] = target: Neu5Ac(a2-3)Gal(b1-4)GlcNAc(b1-6)[Neu5Ac(a2-3)Gal(b1-3)]GalNAc
Outline: as §1

[16] = target: Neu5Ac(a2-3)Gal(b1-4)[Fuc(a1-3)]GlcNAc(b1-3)GalNAc
Outline: as §1

[17] = target: Neu5Ac(a2-6)Gal(b1-4)GlcNAc(b1-2)Man(a1-6)[Gal(b1-4)GlcNAc(b1-2)Man(a1-3)]Man(b1-4)GlcNAc(b1-4)GlcNAc
Outline: as §1

[18] = target: Neu5Ac(a2-6)Gal(b1-4)GlcNAc(b1-2)Man(a1-6)[GlcNAc(b1-2)Man(a1-3)]Man(b1-4)GlcNAc(b1-4)GlcNAc
Outline: as §1

[19] = target: Neu5Ac(a2-6)Gal(b1-4)GlcNAc(b1-3)Gal(b1-4)GlcNAc(b1-6)[Gal(b1-3)]GalNAc
Outline: as §1

[20] = target: Neu5Ac(a2-6)GlcNAc(b1-4)GlcNAc
Outline: as §1

[21] = target: Neu5Ac(a2-8)Neu5Ac(a2-8)Neu5Ac(a2-3)Gal(b1-4)Glc
Outline: as §1

[22] = target: Neu5Ac(a2-8)Neu5Ac(a2-8)Neu5Ac(a2-3)[GalNAc(b1-4)]Gal(b1-4)Glc
Outline: as §1

[23] = target: Neu5Gc(a2-8)Neu5Gc(a2-6)Gal(b1-4)GlcNAc
Outline: as §1

B1: CcfD (Bacteroides vulgatus), A6KYX8 (protein)
chain: MKYKNYFKSIIYLALGAFTLGSCEDFLDRQEDEKLTFDKIWESRNTTQQYWLNAMSFLPNENGSLQGDTEPYLGASDECTIAYDRQYRWINFGTWNPSQVPYYKMDHYYKGIRECNIFLQNVYKCSDPLVTKDQLDEWYWQTRFARAYYYFLMMRDYGPVFLLGDDLLDFTASTEELYRPRNTWDQCVNYVVSEMTQCAESGVVLQQSDLPAAKWGLATVGTCHAVISRLLLYSARPLFNGNKLYSTVKNPDAPDFPELSGVKLFPELDNTKWQKAAEAAKKLIDNPCYELYRAGNDNPYEDYYGVTHETWNKELIWTDRYNGLFSWGVGTVPTGVAGTAYGAVGPTQALVDAYAMNTGWYPITGYEADGTPIVEPLSGYELASELEKSSWIYPSGGWSNKADFEIEAPNMYKDREPRFYVTVFFGGNQWLHGNSATSISFAKGGNGNKSHDYPKSGYLCNRFYDHKLNSSEGQWGNITFPVFRLGEIYLNFIEAVLECKKNGVALDPSYEALAMEKWADLRKRAGLDPITSIYGQVSTEELIQLCRKERQIELAFERHRYFDTRTWMIATQTDNGKMYGMNTSCPLDAGMKGTETPDGFWERTAFETRVFQNKHYLYPFSQRELDRNKLLTQNYGW
- glycan array binding signal (z-score) [1]: -0.21
- glycan array binding signal (z-score) [2]: -0.663
- glycan array binding signal (z-score) [3]: -0.881
- glycan array binding signal (z-score) [4]: -1.04
- glycan array binding signal (z-score) [5]: 3.38
- glycan array binding signal (z-score) [6]: -0.332
- glycan array binding signal (z-score) [7]: 2.41
- glycan array binding signal (z-score) [8]: -0.673
- glycan array binding signal (z-score) [9]: -0.17
- glycan array binding signal (z-score) [10]: 2.47
- glycan array binding signal (z-score) [11]: -0.526
- glycan array binding signal (z-score) [12]: -0.589
- glycan array binding signal (z-score) [13]: -0.693
- glycan array binding signal (z-score) [14]: -0.429
- glycan array binding signal (z-score) [15]: 5
- glycan array binding signal (z-score) [16]: -0.078
- glycan array binding signal (z-score) [17]: 6.49
- glycan array binding signal (z-score) [18]: 7
- glycan array binding signal (z-score) [19]: -0.841
- glycan array binding signal (z-score) [20]: 0.582
- glycan array binding signal (z-score) [21]: -0.871
- glycan array binding signal (z-score) [22]: -0.556
- glycan array binding signal (z-score) [23]: -1.1
